This is a sample that favours compounds with a hit; in the whole collection about 3.5% have one here.
mHTT CaM bind: inhibitors of human mutant huntingtin-calmodulin interaction; P42858; AlphaScreen His-mHTT/GST-CaM binding, luminescence; inhibition, % at 15 µM; hit rate 3.6% among 190,000; AID 1671202;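 also: 0% = both proteins with DMSO and 100% = one protein alone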
Pf apPOL inh: Pf-apPOL DNA polymerase inhibition; Recombinant Pf-apPOL, molecular beacon fluorescence, 1.5 h; inhibition, % at 10 µM; hit rate 0.25% among 210,000; AID 1794808
Active calls of the source: *. Rule as the data show it: active = inhibition above about 50%; inactive = the rest.

For COc1ccc(C(=O)Oc2ccc3c(=O)c(-c4ccc(OC)c(OC)c4)c(C)oc3c2)cc1OC the results were mHTT CaM bind -2 and Pf apPOL inh 2.
For CCn1c(N2CCC(C(=O)NCc3ccco3)CC2)cc(=O)n(C)c1=O the results were mHTT CaM bind 52* and Pf apPOL inh -4.
`Cc1occc1C(=O)Nc1ccccc1NC(=O)c1ccoc1C` gave mHTT CaM bind 9 and Pf apPOL inh 4.
`COc1cccc(C(=O)C=C2NC(=O)CS2)c1` gave Pf apPOL inh -7.
`O=C(CC(=O)c1ccccc1Cl)c1ccccc1O` gave mHTT CaM bind 50* and Pf apPOL inh 0.
Screening O=C1CS/C(=C(\C(Cl)=C(Cl)Cl)[N+](=O)[O-])N1c1ccc(F)cc1 returned mHTT CaM bind 36 and Pf apPOL inh 4.
O=C1c2ccccc2C(=O)c2c(O)c(O)cc(O)c21 was read as mHTT CaM bind 75* and Pf apPOL inh -1.
`O=C(NCCc1ccccn1)c1cccc(N2CCNC(c3ccccc3)C2)n1` (stereo not given) gave mHTT CaM bind 16 and Pf apPOL inh -17.
COc1ccc(N(C)C(C)=O)cc1 was read as mHTT CaM bind 5 and Pf apPOL inh -2.
CCCCN(C)C(=O)C1c2cc(OC)c(OC)cc2C(=O)N(C)C1c1ccccc1F (stereo not given) was read as mHTT CaM bind -8 and Pf apPOL inh -2.
For Cn1c(=O)c2c(nc(Oc3ccc(Cl)cc3)n2Cc2ccc(F)cc2)n(C)c1=O the results were mHTT CaM bind 1 and Pf apPOL inh -2.
CCCn1cnc2c1c(=O)n(C(C)C)c(=O)n2-c1ccc(C)cc1 was read as mHTT CaM bind 9 and Pf apPOL inh 1.
Cc1ccc(C(=O)Nc2ccc(Cn3cncn3)cc2)cc1F was read as mHTT CaM bind -4 and Pf apPOL inh 2.
`Cc1ccc(C(=O)Nc2ccc(Cn3cncn3)cc2)cc1` gave mHTT CaM bind -6 and Pf apPOL inh 1.
CC(NC(=O)CN1C(=O)/C(=C/c2cccc(Cl)c2)Sc2ccccc21)c1ccccc1 (stereo not given) was read as mHTT CaM bind 4 and Pf apPOL inh 1.
For COc1ccccc1CNc1nc(-c2ccccc2F)nc2ccccc12 the results were mHTT CaM bind -8 and Pf apPOL inh -3.
Screening Cc1cc(Cl)ccc1OC(C)C(=O)Nc1ccccc1C(N)=O (stereo not given) returned mHTT CaM bind 1 and Pf apPOL inh -5.
O=C1C[C@H]2C=CCc3cccc(c32)CN1Cc1ccc(Cl)cc1 was read as mHTT CaM bind 30 and Pf apPOL inh -2.
Screening Cc1ccn2cc(CCNC(=O)C(C)(C)C)nc2c1 returned mHTT CaM bind -13 and Pf apPOL inh -7.
Screening CCC(=O)Nc1nc(C)c(-c2csc(Nc3ccc(N(C)C)cc3)n2)s1 returned mHTT CaM bind 93* and Pf apPOL inh 2.
For Cc1cccc(N2CCN(C(=O)c3ccc4c(=O)n5c(nc4c3)SCC5)CC2)c1C the results were mHTT CaM bind 2 and Pf apPOL inh -8.
`CCOC(=O)c1c(SCC(=O)Nc2ccccc2[N+](=O)[O-])nc(=O)[nH]c1C` gave mHTT CaM bind -1 and Pf apPOL inh -10.
Screening CCc1cccc(Nc2c(-c3nc(C)no3)cnc3nc(C)ccc23)c1 returned mHTT CaM bind 68* and Pf apPOL inh -15.
For CCn1c(=O)oc2cc(-c3noc(-c4cccc(F)c4)n3)ccc21 the results were mHTT CaM bind -7 and Pf apPOL inh -3.
For CCC(=O)Nc1nc(C)c(-c2csc(Nc3cc(C)ccn3)n2)s1 the results were mHTT CaM bind 35 and Pf apPOL inh -3.
Cc1ccc(-c2nc(C)cc(OCC(=O)N3CCC(C)CC3)n2)cc1 was read as mHTT CaM bind -7 and Pf apPOL inh 0.
For O=C(CN1c2ccccc2Sc2ccccc21)NN=Cc1ccco1 the results were Pf apPOL inh 62*.
`O=C(CN1CCCC1)N1N=C(c2ccccc2)CC1c1ccc2c(c1)OCO2` (stereo not given) gave mHTT CaM bind 99* and Pf apPOL inh 4.
Screening Cc1ccccc1C(=O)N1CCN(c2cccc(Cl)c2C)C(=O)C1C (stereo not given) returned mHTT CaM bind 4 and Pf apPOL inh -6.
Cc1ccc(-c2ccc(CN3C(C)C(=O)N(Cc4cn(CC5CCCCC5)nn4)CCS3(=O)=O)cc2)cc1 (stereo not given) was read as mHTT CaM bind 30 and Pf apPOL inh -7.
For COc1ccc2[nH]cc(CCN3CC(C(=O)Nc4nc5ccc(C)cc5s4)CC3=O)c2c1 (stereo not given) the results were mHTT CaM bind 56* and Pf apPOL inh -2.
Screening COc1cccc(CN2Cc3cccc4c3[C@H](C=CC4)CC2=O)c1 returned mHTT CaM bind 100* and Pf apPOL inh 0.

Screening results deposited in PubChem by University of Kansas High Throughput Screening Laboratory.
